# Measurements taken from PubChem BioAssay (NCATS).
# Results filed as inconclusive are left out. Where a call stands in place of a potency, no number is given. Unmarked numbers belong to inactive results. Calls of active or inactive are those of the source. Calls follow the shape of the dose curve; as a rule, active = well fitted curve in the direction sought with a large enough effect; inconclusive = small, poorly fitted or top-dose-only effect, or another doubt; inactive = no such curve, though single readings can be large; an effect the other way counts as inactive or inconclusive.
# Columns and labels:
# NIH3T3 = test: qHTS assay to identify novel small-molecules to repurpose for Merkel cell carcinoma treatment (AID 1296009); settings: MCC and control cell lines, CellTiter-Glo viability, 72 h; at 44.8 µM (top of the series) unless noted; also: nearly all actives have a fitted effect of over 60% in size
# Procedure, shortened: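 72 hr, 37 degree celsius; NPC 8-pt / MIPE 11-pt dose response; compound pinned in DMSO; CellTiter-Glo, 10 min RT, luminescence; normalized to no-cell and DMSO controls.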
# C33A = test: Primary qHTS to identify gynecologic anti-cancer compounds using libraries of approved drugs and bioactive compounds (AID 1345084); settings: Gynecologic cancer cell panel viability, ATPlite luminescence, 48 h; series mostly up to 57.5 µM; also: nearly all actives have a fitted effect of over 55% in size; also: potency is read from the fitted curve at half-maximal effect
# Procedure, shortened: (§1)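 Cell viability after 48 h drug treatment, ATPlite luminescence readout; five doses.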
# CAOV3 = test: as above; settings: Gynecologic cancer cell panel viability, ATPlite luminescence, 48 h; series mostly up to 57.5 µM
# Procedure, shortened: as §1
# Es-2 = test: as above; settings: Gynecologic cancer cell panel viability, ATPlite luminescence, 48 h; series mostly up to 57.5 µM
# Procedure, shortened: as §1
# HeLa = test: as above; settings: Gynecologic cancer cell panel viability, ATPlite luminescence, 48 h; series mostly up to 57.5 µM
# Procedure, shortened: as §1
# Hek293T = test: as above; settings: Gynecologic cancer cell panel viability, ATPlite luminescence, 48 h, control line for the selectivity index; series mostly up to 57.5 µM
# Procedure, shortened: as §1
# JEG-3 = test: as above; settings: Gynecologic cancer cell panel viability, ATPlite luminescence, 48 h; series mostly up to 57.5 µM
# Procedure, shortened: as §1
# CASKI = test: as above; settings: Gynecologic cancer cell panel viability, ATPlite luminescence, 48 h; series mostly up to 57.5 µM
# Procedure, shortened: as §1
smiles,measurement,setting,value
CC(NC(=O)CC(=O)O)C(=O)Nc1ccccc1C(N)=O (stereo not given),outcome,NIH3T3,inactive
same,Potency,C33A,inactive
same,Potency,CAOV3,inactive
same,Potency,Es-2,inactive
same,Potency,HeLa,inactive
same,Potency,Hek293T,inactive
same,Potency,JEG-3,inactive
CC(C)=C1CC2C(CCC2(C)O)C(C)(O)CC1=O (stereo not given),outcome,NIH3T3,inactive
same,Potency,C33A,inactive
same,outcome,CASKI,inactive
same,Potency,Es-2,inactive
same,Potency,HeLa,inactive
same,Potency,Hek293T,inactive
same,Potency,JEG-3,inactive
COC(=O)C1=COC(OC2OC(CO)C(O)C(O)C2O)C2C(C)CC(=O)C12O (stereo not given),Potency,C33A,inactive
same,Potency,CAOV3,inactive
same,outcome,CASKI,inactive
same,Potency,Es-2,inactive
same,Potency,HeLa,inactive
same,Potency,Hek293T,inactive
same,Potency,JEG-3,inactive
C=CC(C)(O)CCC1C(C)(O)CCC2C(C)(C)CCCC21C (stereo not given),Potency,C33A,inactive
same,Potency,CAOV3,inactive
same,outcome,CASKI,inactive
same,Potency,Es-2,inactive
same,Potency,HeLa,inactive
same,Potency,Hek293T,inactive
same,Potency,JEG-3,inactive
CC(C)[C@@](O)(c1ccc2cc(OC(F)F)c(OC(F)F)cc2c1)c1cn[nH]n1,outcome,NIH3T3,inactive
same,Potency,C33A,inactive
same,outcome,CASKI,inactive
same,Potency,Es-2,inactive
same,Potency,HeLa,inactive
same,Potency,Hek293T,inactive
same,Potency,JEG-3,inactive
O=C(O)[C@H](Cc1ccccc1)Oc1ccc(-c2ccccc2)cc1,outcome,NIH3T3,inactive
same,Potency,C33A,inactive
same,outcome,CASKI,inactive
same,Potency,Es-2,inactive
same,Potency,HeLa,inactive
same,Potency,Hek293T,inactive
same,Potency,JEG-3,inactive
C/C=C(\C)C(=O)OC1C(C)C2(O)C3C=C(C)C(=O)C3CC(CO)=CC2C2C(C)(C)C12OC(C)=O (stereo not given),outcome,NIH3T3,inactive [at 17.4 µM]
same,Potency,CAOV3,inactive
same,outcome,CASKI,inactive
same,Potency,Es-2,112 nM (active)
same,Potency,HeLa,inactive
same,Potency,Hek293T,inactive
same,Potency,JEG-3,inactive
CC1(C)CC[C@]2(C(=O)O[C@@H]3O[C@H](CO[C@@H]4O[C@H](CO)[C@@H](O)[C@H](O)[C@H]4O)[C@@H](O)[C@H](O[C@@H]4O[C@H](CO)[C@@H](O)[C@H](O)[C@H]4O)[C@H]3O)[C@H](O)C[C@]3(C)C(=CCC4[C@@]5(C)CC[C@H](O[C@@H]6OC[C@@H](O)[C@H](O)[C@H]6O)[C@@](C)(C(=O)O)C5CC[C@]43C)[C@@H]2C1 (stereo not given in full),"activity change, negative = cytotoxicity",C33A,-4.53% [at 11.6 µM]
same,"activity change, negative = cytotoxicity",CASKI,0.848% [at 11.6 µM]
same,"activity change, negative = cytotoxicity",Es-2,1.6% [at 11.6 µM]
same,"activity change, negative = cytotoxicity",HeLa,2.79% [at 11.6 µM]
same,"activity change, negative = cytotoxicity",Hek293T,10.6% [at 11.6 µM]
same,"activity change, negative = cytotoxicity",JEG-3,-3% [at 11.6 µM]
C=C1CC23CC1CCC2C12OC(=O)C(C)(C(O)C(O)C1O)C2C3C(=O)O (stereo not given),outcome,NIH3T3,inactive
same,Potency,C33A,inactive
same,outcome,CASKI,inactive
same,Potency,Es-2,inactive
same,Potency,HeLa,inactive
same,Potency,Hek293T,inactive
same,Potency,JEG-3,inactive
Cc1ccc(C)c(NC(=O)CNS(=O)(=O)c2ccc3[nH]c(=O)oc3c2)c1,outcome,NIH3T3,inactive
same,Potency,C33A,inactive
same,Potency,CAOV3,inactive
same,Potency,Es-2,inactive
same,Potency,HeLa,inactive
same,Potency,Hek293T,inactive
same,Potency,JEG-3,inactive
C=CC(C)(CCC=C(C)C)O[C@@H]1O[C@H](CO)[C@@H](O)[C@H](O)[C@H]1O (stereo not given in full),Potency,C33A,inactive
same,outcome,CASKI,inactive
same,Potency,Es-2,inactive
same,Potency,HeLa,inactive
same,Potency,Hek293T,inactive
same,Potency,JEG-3,inactive
C/C(=C\C(=O)C(C)C1CCC2C3=C(CCC21C)C1(C)CCC(=O)C(C)(C)C1(O)CC3)C(C)(C)O (stereo not given),outcome,NIH3T3,inactive [at 17.4 µM]
same,Potency,C33A,inactive
same,outcome,CASKI,inactive
same,Potency,Es-2,inactive
same,Potency,HeLa,inactive
same,Potency,Hek293T,inactive
same,Potency,JEG-3,inactive
Cc1ccccc1N1CCN(S(=O)(=O)C[C@]23CC[C@H](C[C@@H]2NC(=O)[C@@H](N)CCS(C)(=O)=O)C3(C)C)CC1,outcome,NIH3T3,inactive
same,Potency,C33A,inactive
same,outcome,CASKI,inactive
same,Potency,Es-2,inactive
same,Potency,HeLa,inactive
same,Potency,Hek293T,inactive
same,Potency,JEG-3,inactive
COc1cn(-c2ccc(-n3cccn3)cc2F)nc(-c2ccnn2-c2ccccc2)c1=O,Potency,C33A,inactive
same,Potency,CAOV3,inactive
same,outcome,CASKI,inactive
same,Potency,Es-2,inactive
same,Potency,HeLa,inactive
same,Potency,Hek293T,inactive
same,Potency,JEG-3,inactive
O=C(COCC(=O)N1CCN(C(c2ccccc2)c2ccccc2)CC1)Nc1ccc(Cl)cc1C(=O)O,Potency,C33A,inactive
same,Potency,CAOV3,inactive
same,outcome,CASKI,inactive
same,Potency,Es-2,inactive
same,Potency,HeLa,inactive
same,Potency,Hek293T,inactive
same,Potency,JEG-3,inactive
CC(C)c1ccc2c(c1)[C@H](O)CC1[C@@](C)(C(=O)O)CCC[C@]21C (stereo not given in full),Potency,C33A,inactive
same,Potency,CAOV3,inactive
same,outcome,CASKI,inactive
same,Potency,Es-2,inactive
same,Potency,HeLa,inactive
same,Potency,Hek293T,inactive
same,Potency,JEG-3,inactive
COc1cc2c(cc1OC)N1C(=O)C[C@@]34C=CC[N@+]5([O-])CC[C@H]2[C@H](CC3)[C@@]145,outcome,NIH3T3,inactive
same,Potency,C33A,inactive
same,outcome,CASKI,inactive
same,Potency,Es-2,inactive
same,Potency,HeLa,inactive
same,Potency,Hek293T,inactive
same,Potency,JEG-3,inactive
CC(C)=CCC(O)[C@](C)(O)C1[C@H](O)C[C@@]2(C)C3CC=C4C(C[C@H](O)[C@@H](O[C@@H]5O[C@H](CO)[C@@H](O)[C@H](O)[C@H]5O)C4(C)C)[C@]3(C)C(=O)C[C@]12C (stereo not given in full),Potency,C33A,inactive
same,Potency,CAOV3,inactive
same,outcome,CASKI,inactive
same,Potency,Es-2,inactive
same,Potency,HeLa,inactive
same,Potency,Hek293T,inactive
same,Potency,JEG-3,inactive
CCC(CC)CC1(C(=O)Nc2ccccc2SC(=O)C(C)C)CCCCC1,Potency,C33A,inactive
same,Potency,CAOV3,inactive
same,outcome,CASKI,inactive
same,Potency,Es-2,inactive
same,Potency,HeLa,inactive
same,Potency,Hek293T,inactive
same,Potency,JEG-3,inactive
Cc1nnc(-c2ccc3occ(-c4ccc(S(C)=O)cc4)c3c2)o1 (stereo not given),outcome,NIH3T3,inactive
same,outcome,CASKI,inactive
same,Potency,HeLa,inactive
same,Potency,Hek293T,inactive
same,Potency,JEG-3,inactive
COc1c(-c2ccc(O)cc2)cc(OC)c2c1oc1cc(O)c(OC3OC(CO)C(O)C3O)cc12 (stereo not given),Potency,C33A,inactive
same,Potency,CAOV3,inactive
same,outcome,CASKI,inactive
same,Potency,Es-2,inactive
same,Potency,HeLa,inactive
same,Potency,Hek293T,inactive
same,Potency,JEG-3,inactive
CC(C)(C)NS(=O)(=O)c1ccc(-c2ccc3[nH]nc(N)c3c2)cc1,Potency,C33A,inactive
same,outcome,CASKI,inactive
same,Potency,Es-2,inactive
same,Potency,HeLa,inactive
same,Potency,Hek293T,inactive
same,Potency,JEG-3,inactive
CCCN1CCC[C@@H](c2cccc(S(C)(=O)=O)c2)C1,outcome,NIH3T3,inactive
same,Potency,C33A,inactive
same,outcome,CASKI,inactive
same,Potency,Es-2,inactive
same,Potency,HeLa,inactive
same,Potency,Hek293T,inactive
same,Potency,JEG-3,inactive
Nc1nc(COC(=O)c2ccc([N+](=O)[O-])cc2)nc(Nc2ccccc2)n1,outcome,NIH3T3,inactive
same,Potency,C33A,inactive
same,outcome,CASKI,inactive
same,Potency,Es-2,inactive
same,Potency,HeLa,inactive
same,Potency,Hek293T,inactive
same,Potency,JEG-3,inactive
N#Cc1ccc(C2CCCc3cncn32)cc1 (stereo not given),outcome,NIH3T3,inactive [at 17.4 µM]
same,Potency,C33A,inactive
same,Potency,CAOV3,inactive
same,outcome,CASKI,inactive
same,Potency,Hek293T,inactive
same,Potency,JEG-3,inactive
CC1OC(O[C@@H]2[C@@H](O)[C@H](OC(=O)[C@]34CCC(C)(C)C[C@H]3C3=CCC5[C@@]6(C)CC[C@H](O[C@@H]7O[C@H](C(=O)O)[C@@H](O)[C@H](O[C@@H]8OC[C@@H](O)[C@H](O)[C@H]8O)[C@H]7O[C@@H]7O[C@H](CO)[C@H](O)[C@H](O)[C@H]7O)[C@@](C)(C=O)C6CC[C@@]5(C)[C@]3(C)C[C@H]4O)O[C@H](C)[C@@H]2OC2OC(C)C(OC3OCC(O)C(O)C3O)C(O)C2O)C(O)C(O)C1O (stereo not given in full),outcome,NIH3T3,inactive [at 9.27 µM]
same,"activity change, negative = cytotoxicity",C33A,2.48% [at 6.55 µM]
same,"activity change, negative = cytotoxicity",CASKI,19.4% [at 6.55 µM]
same,"activity change, negative = cytotoxicity",Es-2,-0.176% [at 6.55 µM]
same,"activity change, negative = cytotoxicity",HeLa,18.4% [at 6.55 µM]
same,"activity change, negative = cytotoxicity",Hek293T,1.68% [at 6.55 µM]
same,"activity change, negative = cytotoxicity",JEG-3,0.0438% [at 6.55 µM]
CC1=C2C(=O)C=C(CO[C@@H]3O[C@H](CO)[C@@H](O)[C@H](O)[C@H]3O)[C@@H]2[C@H]2OC(=O)[C@H](C)[C@@H]2CC1,outcome,NIH3T3,inactive [at 17.4 µM]
same,Potency,C33A,inactive
same,outcome,CASKI,inactive
same,Potency,Es-2,inactive
same,Potency,HeLa,inactive
same,Potency,Hek293T,inactive
same,Potency,JEG-3,inactive
CC(C/C=C/C(C)(C)O)C1CCC(C)(O)C(O)C1 (stereo not given),Potency,C33A,inactive
same,Potency,CAOV3,inactive
same,outcome,CASKI,inactive
same,Potency,Es-2,inactive
same,Potency,HeLa,inactive
same,Potency,Hek293T,inactive
same,Potency,JEG-3,inactive
